# In ChEMBL document CHEMBL1201862, “PubChem BioAssay data set” (2004):
# The campaign covered roughly 390,000 compounds. About 4,000 (1%) were called active. Inconclusive results (about 7%) are left out. The rule behind the calls is not given here. The entries come from a sample that favours actives as a whole.
# Biological target: T1, DNA polymerase iota (Homo sapiens) (UniProt Q9UNA4)
# T1 sequence (whole entry): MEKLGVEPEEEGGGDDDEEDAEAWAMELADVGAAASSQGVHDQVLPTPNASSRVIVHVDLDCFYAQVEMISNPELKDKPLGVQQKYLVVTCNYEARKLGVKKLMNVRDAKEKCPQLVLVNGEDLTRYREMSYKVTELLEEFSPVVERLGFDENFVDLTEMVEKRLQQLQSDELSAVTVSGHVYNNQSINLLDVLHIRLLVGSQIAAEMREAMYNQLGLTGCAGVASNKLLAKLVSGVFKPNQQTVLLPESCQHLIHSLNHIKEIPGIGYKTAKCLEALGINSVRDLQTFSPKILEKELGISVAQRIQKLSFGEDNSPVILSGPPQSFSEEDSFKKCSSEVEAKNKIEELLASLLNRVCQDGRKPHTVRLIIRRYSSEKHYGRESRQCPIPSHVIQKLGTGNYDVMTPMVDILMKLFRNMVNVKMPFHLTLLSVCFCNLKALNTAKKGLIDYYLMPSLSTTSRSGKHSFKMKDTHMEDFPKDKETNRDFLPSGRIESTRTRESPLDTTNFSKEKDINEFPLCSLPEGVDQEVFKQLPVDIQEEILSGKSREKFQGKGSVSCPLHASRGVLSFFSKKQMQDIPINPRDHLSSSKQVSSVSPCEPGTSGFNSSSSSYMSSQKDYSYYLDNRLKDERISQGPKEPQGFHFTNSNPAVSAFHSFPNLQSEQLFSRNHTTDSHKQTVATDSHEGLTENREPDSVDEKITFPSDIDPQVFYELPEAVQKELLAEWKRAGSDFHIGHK
# Experiment: qHTS for Inhibitors of Polymerase Iota. [Related pubchem assays (depositor defined):AID588623]
# Format: functional
row,SMILES,Potency
1,Cl.NC(CCC(=O)O)C(=O)O (configuration not stated),inactive
2,COc1ccc(OC)c(/C=C/c2cccc3c2N(CCCCI)C=S3/C=C/c2cc(OC)ccc2OC)c1 (configuration not stated),70.8 µM (active)
